Laboratory results taken from the supplement of paper PMC4466140.

Target: AgAbp1
Experiment: SPOT peptide array binding signal intensity (averaged, normalized) (arbitrary units (background-subtracted, floor 0; scale differs between SH3 domains)); higher = stronger binding of the SH3 domain to the peptide
Method in brief: (§1)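 Binding signal refers to normalized, background-subtracted spot intensity averaged over replicates, expressed in arbitrary units that differ between domains. GST-fused SH3 domains from four yeast species were incubated at 10 μg/ml overnight at 4°C on cellulose membranes of synthetic 15-mer peptides with cysteines replaced by serines. Bound protein was detected with anti-GST antibody, an HRP anti-mouse secondary and luminol, and quantified with Genespotter.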

Binder	SPOT peptide array binding signal intensity
GPPPPLPPPLFPSSS	≤ 0

Target: AgBbc1
Experiment: as above
Method in brief: as §1

Binder	SPOT peptide array binding signal intensity
GPPPPLPPPLFPSSS	≤ 0

Target: AgBem1-D1
Experiment: as above
Method in brief: as §1

Binder	SPOT peptide array binding signal intensity
GPPPPLPPPLFPSSS	31

Target: AgBzz1-D1
Experiment: as above
Method in brief: as §1

Binder	SPOT peptide array binding signal intensity
GPPPPLPPPLFPSSS	≤ 0

Target: AgBzz1-D2
Experiment: as above
Method in brief: as §1

Binder	SPOT peptide array binding signal intensity
GPPPPLPPPLFPSSS	≤ 0

Target: AgCyk3
Experiment: as above
Method in brief: as §1

Binder	SPOT peptide array binding signal intensity
GPPPPLPPPLFPSSS	≤ 0

Target: AgFus1
Experiment: as above
Method in brief: as §1

Binder	SPOT peptide array binding signal intensity
GPPPPLPPPLFPSSS	≤ 0

Target: AgHof1
Experiment: as above
Method in brief: as §1

Binder	SPOT peptide array binding signal intensity
GPPPPLPPPLFPSSS	1830

Target: AgHse1
Experiment: as above
Method in brief: as §1

Binder	SPOT peptide array binding signal intensity
GPPPPLPPPLFPSSS	62.5

Target: AgLsb1
Experiment: as above
Method in brief: as §1

Binder	SPOT peptide array binding signal intensity
GPPPPLPPPLFPSSS	≤ 0

Target: AgLsb4
Experiment: as above
Method in brief: as §1

Binder	SPOT peptide array binding signal intensity
GPPPPLPPPLFPSSS	≤ 0

Target: AgMyo5
Experiment: as above
Method in brief: as §1

Binder	SPOT peptide array binding signal intensity
GPPPPLPPPLFPSSS	1900

Target: AgNbp2
Experiment: as above
Method in brief: as §1

Binder	SPOT peptide array binding signal intensity
GPPPPLPPPLFPSSS	≤ 0

Target: AgRvs167
Experiment: as above
Method in brief: as §1

Binder	SPOT peptide array binding signal intensity
GPPPPLPPPLFPSSS	1

Target: AgSho1
Experiment: as above
Method in brief: as §1

Binder	SPOT peptide array binding signal intensity
GPPPPLPPPLFPSSS	≤ 0

Target: AgSla1-D1-D2
Experiment: as above
Method in brief: as §1

Binder	SPOT peptide array binding signal intensity
GPPPPLPPPLFPSSS	≤ 0

Target: AgSla1-D3
Experiment: as above
Method in brief: as §1

Binder	SPOT peptide array binding signal intensity
GPPPPLPPPLFPSSS	≤ 0

Target: CaAbp1-D1
Experiment: as above
Method in brief: as §1

Binder	SPOT peptide array binding signal intensity
GPPPPLPPPLFPSSS	1

Target: CaAbp1-D2
Experiment: as above
Method in brief: as §1

Binder	SPOT peptide array binding signal intensity
GPPPPLPPPLFPSSS	≤ 0

Target: CaBbc1
Experiment: as above
Method in brief: as §1

Binder	SPOT peptide array binding signal intensity
GPPPPLPPPLFPSSS	1

Target: CaBem1-D1
Experiment: as above
Method in brief: as §1

Binder	SPOT peptide array binding signal intensity
GPPPPLPPPLFPSSS	114

Target: CaBzz1-D1
Experiment: as above
Method in brief: as §1

Binder	SPOT peptide array binding signal intensity
GPPPPLPPPLFPSSS	93

Target: CaBzz1-D2
Experiment: as above
Method in brief: as §1

Binder	SPOT peptide array binding signal intensity
GPPPPLPPPLFPSSS	10

Target: CaCyk3
Experiment: as above
Method in brief: as §1

Binder	SPOT peptide array binding signal intensity
GPPPPLPPPLFPSSS	≤ 0

Target: CaFus1
Experiment: as above
Method in brief: as §1

Binder	SPOT peptide array binding signal intensity
GPPPPLPPPLFPSSS	≤ 0

Target: CaHof1
Experiment: as above
Method in brief: as §1

Binder	SPOT peptide array binding signal intensity
GPPPPLPPPLFPSSS	178

Target: CaHse1
Experiment: as above
Method in brief: as §1

Binder	SPOT peptide array binding signal intensity
GPPPPLPPPLFPSSS	1.5

Target: CaLsb1
Experiment: as above
Method in brief: as §1

Binder	SPOT peptide array binding signal intensity
GPPPPLPPPLFPSSS	≤ 0

Target: CaLsb4
Experiment: as above
Method in brief: as §1

Binder	SPOT peptide array binding signal intensity
GPPPPLPPPLFPSSS	11.5

Target: CaMyo5
Experiment: as above
Method in brief: as §1

Binder	SPOT peptide array binding signal intensity
GPPPPLPPPLFPSSS	284

Target: CaNbp2
Experiment: as above
Method in brief: as §1

Binder	SPOT peptide array binding signal intensity
GPPPPLPPPLFPSSS	6.5

Target: CaRvs167
Experiment: as above
Method in brief: as §1

Binder	SPOT peptide array binding signal intensity
GPPPPLPPPLFPSSS	7.83

Target: CaRvs167-3
Experiment: as above
Method in brief: as §1

Binder	SPOT peptide array binding signal intensity
GPPPPLPPPLFPSSS	1.5

Target: CaSho1
Experiment: as above
Method in brief: as §1

Binder	SPOT peptide array binding signal intensity
GPPPPLPPPLFPSSS	≤ 0

Target: CaSla1-D1-D2
Experiment: as above
Method in brief: as §1

Binder	SPOT peptide array binding signal intensity
GPPPPLPPPLFPSSS	≤ 0

Target: CaSla1-D3
Experiment: as above
Method in brief: as §1

Binder	SPOT peptide array binding signal intensity
GPPPPLPPPLFPSSS	≤ 0

Target: ScAbp1
Experiment: as above
Method in brief: as §1

Binder	SPOT peptide array binding signal intensity
GPPPPLPPPLFPSSS	≤ 0

Target: ScBbc1
Experiment: as above
Method in brief: as §1

Binder	SPOT peptide array binding signal intensity
GPPPPLPPPLFPSSS	≤ 0

Target: ScBem1-D1
Experiment: as above
Method in brief: as §1

Binder	SPOT peptide array binding signal intensity
GPPPPLPPPLFPSSS	≤ 0

Target: ScBzz1-D1
Experiment: as above
Method in brief: as §1

Binder	SPOT peptide array binding signal intensity
GPPPPLPPPLFPSSS	1.5

Target: ScBzz1-D2
Experiment: as above
Method in brief: as §1

Binder	SPOT peptide array binding signal intensity
GPPPPLPPPLFPSSS	≤ 0

Target: ScCyk3
Experiment: as above
Method in brief: as §1

Binder	SPOT peptide array binding signal intensity
GPPPPLPPPLFPSSS	≤ 0

Target: ScFus1
Experiment: as above
Method in brief: as §1

Binder	SPOT peptide array binding signal intensity
GPPPPLPPPLFPSSS	≤ 0

Target: ScHof1
Experiment: as above
Method in brief: as §1

Binder	SPOT peptide array binding signal intensity
GPPPPLPPPLFPSSS	1900

Target: ScHse1
Experiment: as above
Method in brief: as §1

Binder	SPOT peptide array binding signal intensity
GPPPPLPPPLFPSSS	≤ 0

Target: ScLsb1
Experiment: as above
Method in brief: as §1

Binder	SPOT peptide array binding signal intensity
GPPPPLPPPLFPSSS	288

Target: ScLsb2
Experiment: as above
Method in brief: as §1

Binder	SPOT peptide array binding signal intensity
GPPPPLPPPLFPSSS	12

Target: ScLsb3
Experiment: as above
Method in brief: as §1

Binder	SPOT peptide array binding signal intensity
GPPPPLPPPLFPSSS	110

Target: ScLsb4
Experiment: as above
Method in brief: as §1

Binder	SPOT peptide array binding signal intensity
GPPPPLPPPLFPSSS	20

Target: ScMyo3
Experiment: as above
Method in brief: as §1

Binder	SPOT peptide array binding signal intensity
GPPPPLPPPLFPSSS	1490

Target: ScMyo5
Experiment: as above
Method in brief: as §1

Binder	SPOT peptide array binding signal intensity
GPPPPLPPPLFPSSS	901

Target: ScNbp2
Experiment: as above
Method in brief: as §1

Binder	SPOT peptide array binding signal intensity
GPPPPLPPPLFPSSS	≤ 0

Target: ScPex13
Experiment: as above
Method in brief: as §1

Binder	SPOT peptide array binding signal intensity
GPPPPLPPPLFPSSS	4060

Target: ScRvs167
Experiment: as above
Method in brief: as §1

Binder	SPOT peptide array binding signal intensity
GPPPPLPPPLFPSSS	32.5

Target: ScSho1
Experiment: as above
Method in brief: as §1

Binder	SPOT peptide array binding signal intensity
GPPPPLPPPLFPSSS	≤ 0

Target: ScSla1-D1-D2
Experiment: as above
Method in brief: as §1

Binder	SPOT peptide array binding signal intensity
GPPPPLPPPLFPSSS	≤ 0

Target: ScSla1-D3
Experiment: as above
Method in brief: as §1

Binder	SPOT peptide array binding signal intensity
GPPPPLPPPLFPSSS	≤ 0

Target: SpAbp1-D1
Experiment: as above
Method in brief: as §1

Binder	SPOT peptide array binding signal intensity
GPPPPLPPPLFPSSS	≤ 0

Target: SpBbc1
Experiment: as above
Method in brief: as §1

Binder	SPOT peptide array binding signal intensity
GPPPPLPPPLFPSSS	≤ 0

Target: SpBzz1-D1
Experiment: as above
Method in brief: as §1

Binder	SPOT peptide array binding signal intensity
GPPPPLPPPLFPSSS	683

Target: SpBzz1-D2
Experiment: as above
Method in brief: as §1

Binder	SPOT peptide array binding signal intensity
GPPPPLPPPLFPSSS	4.25

Target: SpCyk3
Experiment: as above
Method in brief: as §1

Binder	SPOT peptide array binding signal intensity
GPPPPLPPPLFPSSS	≤ 0

Target: SpHof1
Experiment: as above
Method in brief: as §1

Binder	SPOT peptide array binding signal intensity
GPPPPLPPPLFPSSS	≤ 0

Target: SpHof1-2
Experiment: as above
Method in brief: as §1

Binder	SPOT peptide array binding signal intensity
GPPPPLPPPLFPSSS	≤ 0

Target: SpHof1-3
Experiment: as above
Method in brief: as §1

Binder	SPOT peptide array binding signal intensity
GPPPPLPPPLFPSSS	≤ 0

Target: SpHse1
Experiment: as above
Method in brief: as §1

Binder	SPOT peptide array binding signal intensity
GPPPPLPPPLFPSSS	40.8

Target: SpLsb1
Experiment: as above
Method in brief: as §1

Binder	SPOT peptide array binding signal intensity
GPPPPLPPPLFPSSS	184

Target: SpLsb4
Experiment: as above
Method in brief: as §1

Binder	SPOT peptide array binding signal intensity
GPPPPLPPPLFPSSS	225

Target: SpMyo1
Experiment: as above
Method in brief: as §1

Binder	SPOT peptide array binding signal intensity
GPPPPLPPPLFPSSS	1290

Target: SpNbp2
Experiment: as above
Method in brief: as §1

Binder	SPOT peptide array binding signal intensity
GPPPPLPPPLFPSSS	≤ 0

Target: SpPex13
Experiment: as above
Method in brief: as §1

Binder	SPOT peptide array binding signal intensity
GPPPPLPPPLFPSSS	≤ 0

Target: SpRvs167
Experiment: as above
Method in brief: as §1

Binder	SPOT peptide array binding signal intensity
GPPPPLPPPLFPSSS	1430

Target: SpSla1-D1-D2
Experiment: as above
Method in brief: as §1

Binder	SPOT peptide array binding signal intensity
GPPPPLPPPLFPSSS	≤ 0

Target: SpSla1-D3
Experiment: as above
Method in brief: as §1

Binder	SPOT peptide array binding signal intensity
GPPPPLPPPLFPSSS	≤ 0
